The nature of assay [1]: inhibitors of TNFa-induced NFkB p65 translocation, primary screen, imaging, HUVEC, MLSMR starter and 10KST1 sets (AID 438;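 active = inhibition above 20% together with a positive visual image hit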;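 also: compound added about 3h40 before a 20 min TNFalpha stimulation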;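 as to inhibition: signal is the nuclear over cytoplasmic p65 intensity ratio per well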). The settings on record: HUVEC TNFa-induced p65 nuclear translocation; cell count: measured here: nuclei count (cytotoxicity indicator), at 2.08 µM; inhibition: at 2 µM, stronger effect = higher value, 0% TNFa-plus-vehicle, 100% no-TNFa wells.
The nature of assay [2]: reduction of polyQ htt aggregates in cells – imaging, exon1htt(103Q)mCFP cells, high-content imaging, primary screen (AID 483;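 active = visual image review flags a hit and inhibition of aggregation exceeds 20%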;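 also: compound exposure lasted 3 days before fixation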;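 as to nuclei count: percent of the per-plate median nuclei count of sample wells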). The following applies: exon1htt(103Q)mCFP cell line, aggregate imaging, at 2 µM; inhibition of aggregation: stronger effect = higher value; nuclei count: measured here: cell count, toxicity.
The nature of assay [3]: endothelial E-selectin expression blockers – imaging, HUVEC, immunofluorescence, MLSMR starter and 10KST1 sets, primary screen (AID 487).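 As to inhibition: signal is fraction of cell area covered by stained E-selectin grains.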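 As to nuclei count: 100% = median nuclei count of all wells on the same plate.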 The following applies: HUVEC TNFalpha-induced E-selectin immunofluorescence imaging, at 2 µM; inhibition: stronger effect = higher value; nuclei count: measured here: cell number, toxicity.
Assay [4] has as its target Voltage-gated potassium channel subunit beta-2 (Rattus norvegicus) (UniProt P62483). In words: inhibitors of rat Kvbeta2 reductase activity – biochemical, NADPH fluorescence, primary screen (AID 622;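 active = fluorescence slope higher than the sample average by over 3 SD, cut at about -0.22 in these data, passing the limit was not always enough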;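 also: slope of raw intensity against log time taken from 70 to 1610 s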). The following applies: recombinant KvBeta, 4-cyanobenzaldehyde reduction, at 10 µM, stronger effect = higher value.
The target is the same in assay [5]. In words: enhancers of rat Kvbeta2 NADPH turnover – biochemical, NADPH fluorescence, primary screen (AID 623;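 active = NADPH fluorescence slope more negative than the mean of all samples by about 3 SD, 99.7% confidence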;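 also: fluorescence intensity change per second fitted from 20 to 320 s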). The settings on record: Recombinant KvBeta, NADPH fluorescence decrease slope, 10 min; at 10 µM; stronger effect = lower value.
For assay [6], the target named is Alpha-2C adrenergic receptor (Homo sapiens) (UniProt P18825). Description: compounds altering alpha2C-coupled GIRK flux – cell-based, HEK293 alpha2C/GIRK1/2, thallium flux, primary screen (AID 624;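 active = fluorescence slope after compound addition differing from the mean of all screened samples at 99.7% confidence, in either direction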;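 also: slope of fluorescence ratio to pre-addition baseline per second over 15 to 24 s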). The following applies: thallium flux BTC fluorescence, at 10 µM, actives lie on both sides.
Alpha-2C adrenergic receptor (Homo sapiens), sequence (P18825 whole entry, looked up): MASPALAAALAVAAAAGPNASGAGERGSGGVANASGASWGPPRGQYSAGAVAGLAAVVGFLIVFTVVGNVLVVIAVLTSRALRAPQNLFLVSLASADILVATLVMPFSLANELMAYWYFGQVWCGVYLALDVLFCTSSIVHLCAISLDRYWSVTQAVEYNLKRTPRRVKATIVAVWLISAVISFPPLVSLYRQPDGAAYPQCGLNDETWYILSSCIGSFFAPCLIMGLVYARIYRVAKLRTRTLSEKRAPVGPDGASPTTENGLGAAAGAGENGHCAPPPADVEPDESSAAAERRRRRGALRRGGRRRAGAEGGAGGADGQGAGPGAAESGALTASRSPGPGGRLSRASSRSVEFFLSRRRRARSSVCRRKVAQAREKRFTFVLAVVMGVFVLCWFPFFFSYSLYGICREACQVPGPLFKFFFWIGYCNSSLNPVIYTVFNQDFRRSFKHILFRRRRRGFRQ
Assay [7] in a line: blockers of RIG-like receptor reporter activation – cell-based, Sendai virus stimulus, luciferase, 10K MLSCN set, TLR/RLR signaling modifier project, primary screen (AID 602276;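 active = inhibition at or above 50% at 10 µM; inactive = inhibition below 50%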;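 also: firefly luciferase from ISG56 promoter only with Renilla not read in this screen; 0% = Sendai virus plus DMSO and 100% = medium plus DMSO without virus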). The settings on record: HEK293 RL24 IRF3 luciferase reporter, at 10 µM, stronger effect = higher value.
Assay [8] is described as follows: TLR3 IRF3 reporter activation blockers – cell-based, poly I:C stimulus, luciferase, 10K MLSCN set, primary screen (AID 602277;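 active = inhibition of the reporter signal at or above 50%; inactive = inhibition below 50%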). The following applies: HEK293-TLR3 RL24 IRF3 luciferase reporter, at 10 µM, stronger effect = higher value. A general note: In a reporter assay the amount or activity of a reporter protein is the signal.

Calls of active or inactive are those of the source.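 The calls were made as follows, unless noted: active = visually confirmed hit in the image check and inhibition above 20%; inconclusive = visually confirmed hit but inhibition not above 20%; inactive = no visual hit in the image check.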

Voltage-gated potassium channel subunit beta-2 (Rattus norvegicus), sequence (P62483 whole entry, looked up): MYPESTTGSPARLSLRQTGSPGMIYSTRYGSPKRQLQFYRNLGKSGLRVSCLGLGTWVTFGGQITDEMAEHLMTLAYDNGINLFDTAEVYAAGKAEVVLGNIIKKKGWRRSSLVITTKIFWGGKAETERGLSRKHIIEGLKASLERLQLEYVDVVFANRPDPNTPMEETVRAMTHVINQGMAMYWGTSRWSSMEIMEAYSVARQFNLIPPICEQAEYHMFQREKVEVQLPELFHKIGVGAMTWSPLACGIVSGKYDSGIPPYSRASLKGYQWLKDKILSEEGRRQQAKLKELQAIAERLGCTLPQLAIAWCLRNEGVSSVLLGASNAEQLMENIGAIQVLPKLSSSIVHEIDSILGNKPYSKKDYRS

Regarding `COc1cccc(NC(=O)N2CCCC2C(=O)NC(C)C)c1` (centres undefined), the cell count in assay [1] worked out at 436. Also, the inhibition (in general, the relative decrease from the control value, in per cent) in assay [1] was 1.5% (inactive); in assay [3], -49.5% (inactive); in assay [7], 10.9% (inactive); in assay [8], 13.7% (inactive). Further, the inhibition of aggregation in assay [2] was -4.5% (inactive). Moreover, the nuclei count came to 121% in assay [2] and 114% in assay [3]. The fluorescence slope in assay [4] was -0.601 (inactive). Moreover, in assay [5], the NADPH fluorescence slope is -2.2e-05 (inactive). For the same compound, the slope in assay [6] is 0.00309 (inactive).
For the compound `C=CCOc1nc(N(C)C)nc(N(C)C)n1`, in assay [1], the cell count worked out at 569. Also, the inhibition was 3.6% (inactive) in assay [1], -138% (inactive) in assay [3], 10.6% (inactive) in assay [7] and 10.6% (inactive) in assay [8]. In assay [2], the inhibition of aggregation was -3.6% (inactive). For the same compound, the nuclei count was 103% in assay [2] and 96% in assay [3]. In assay [4], the fluorescence slope was -0.595 (inactive). Besides, the NADPH fluorescence slope in assay [5] is -3.9e-05 (inactive). Besides, in assay [6], the slope is 0.00356 (inactive).
As to `O=C(CN1CCN(c2ncccn2)CC1)Nc1ccccc1-n1cccc1`, the cell count in assay [1] worked out at 327. The inhibition in assay [1] is 13.4% (inactive); in assay [3], 25.5% (inactive); in assay [7] it was 14.7% (inactive); in assay [8] it was 8.32% (inactive). In addition, the inhibition of aggregation in assay [2] is 16% (inactive). Also, the figures for the nuclei count in assay [2] and in assay [3] were 81.3% and 93.4%, respectively. For the same compound, in assay [4], the fluorescence slope was -0.621 (inactive). Further, the NADPH fluorescence slope in assay [5] is -6.7e-06 (inactive). The slope in assay [6] is 0.006 (inactive).
With `COc1cccc(-c2nc3n(n2)C(c2ccccc2Cl)C(C(N)=O)=C(C)N3)c1` (centres undefined), the cell count in assay [1] turned out to be 595. Also, the inhibition in assay [1] is -0.8% (inactive); in assay [3] it was -26.6% (inactive); in assay [7] it was 12.1% (inactive); in assay [8], 38.1% (inactive). Moreover, the inhibition of aggregation in assay [2] is -7.2% (inactive). Moreover, the nuclei count came to 114% in assay [2] and 103% in assay [3]. For the same compound, the fluorescence slope in assay [4] is -0.393 (inactive). For the same compound, the NADPH fluorescence slope in assay [5] was 1.7e-05 (inactive). Moreover, the slope in assay [6] is 0.00613 (inactive).
On to `O=c1[nH]c2sc3c(c2c2nncn12)CCCC3`, for which the cell count in assay [1] worked out at 420. For the same compound, the inhibition in assay [1] is 11.2% (inactive); in assay [3] it was -112% (inactive); in assay [7], 7.28% (inactive); in assay [8] it was -10% (inactive). Besides, in assay [2], the inhibition of aggregation was 13.5% (inactive). For the same compound, the nuclei count in assay [2] was 108%; in assay [3] it was 111%. The fluorescence slope in assay [4] is -0.499 (inactive). Further, the NADPH fluorescence slope in assay [5] is -0.000261 (inactive). Further, the slope in assay [6] is 0.00486 (inactive).
Consider `COCCN(C(=O)c1csnn1)C(C(=O)NC(C)(C)C)c1cccc(OC)c1` (centres undefined), for which the cell count in assay [1] turned out to be 684. Moreover, the inhibition is -1.7% (inactive) in assay [1], 0.2% (inactive) in assay [3], 17% (inactive) in assay [7] and 14.6% (inactive) in assay [8]. The inhibition of aggregation in assay [2] is -26.8% (inactive). The nuclei count in assay [2] was 76.2%; in assay [3], 102%. In addition, the fluorescence slope in assay [4] was -0.515 (inactive). Moreover, in assay [5], the NADPH fluorescence slope was -2.6e-05 (inactive). Besides, the slope in assay [6] is 0.00595 (inactive).
Consider `COc1ccc(-c2nnnn2C)cc1S(=O)(=O)NCc1ccccc1`, for which the cell count in assay [1] was 579. The inhibition in assay [1] is 0.6% (inactive); in assay [3] it was -49.3% (inactive); in assay [7], 10.3% (inactive); in assay [8], 4.79% (inactive). Besides, the inhibition of aggregation in assay [2] is 7.2% (inactive). Moreover, the figures for the nuclei count in assay [2] and in assay [3] were 106% and 110%, respectively. Besides, the fluorescence slope in assay [4] was -0.415 (inactive). Also, the NADPH fluorescence slope in assay [5] was 5.2e-06 (inactive). Also, in assay [6], the slope was 0.00442 (inactive).
As to `Cc1nc(N2CCC(C)CC2)c2c(C)c(C(=O)O)sc2n1`, the cell count in assay [1] was 657. Moreover, the inhibition in assay [1] is -4.1% (inactive); in assay [3], -72.5% (inactive); in assay [7] it was 14% (inactive); in assay [8], 23.3% (inactive). Moreover, the inhibition of aggregation in assay [2] is 31% (inactive). In addition, the nuclei count came to 66.2% in assay [2] and 103% in assay [3]. Further, the fluorescence slope in assay [4] is -0.303 (inactive). Also, in assay [5], the NADPH fluorescence slope is 1.1e-05 (inactive). For the same compound, in assay [6], the slope was 0.00417 (inactive).
Take `O=C(CSc1nnc(-c2ccccc2)o1)N1CCN(c2ccccc2)CC1`: the cell count in assay [1] came out at 220. Besides, the inhibition in assay [1] was 12.5% (inactive); in assay [3], -98.1% (inactive); in assay [7], 5.38% (inactive); in assay [8], 2.42% (inactive). Also, the inhibition of aggregation in assay [2] was -9.2% (inactive). In addition, the nuclei count in assay [2] came to 88.7%; in assay [3] it was 105%. Further, the fluorescence slope in assay [4] is -0.406 (inactive). Also, in assay [5], the NADPH fluorescence slope is -3.6e-05 (inactive). Besides, in assay [6], the slope is 0.0062 (inactive).
`CCCN(CCC)S(=O)(=O)c1ccc(NS(C)(=O)=O)cc1`: the cell count in assay [1] was determined as 399. Besides, the inhibition in assay [1] was 3.4% (inactive); in assay [3], -126% (inactive); in assay [7], 6.07% (inactive); in assay [8] it was 12.8% (inactive). The inhibition of aggregation in assay [2] is -3% (inactive). The nuclei count in assay [2] turned out to be 108%; in assay [3], 107%. Further, in assay [4], the fluorescence slope is -0.391 (inactive). Also, the NADPH fluorescence slope in assay [5] is 1e-05 (inactive). Also, the slope in assay [6] is 0.00362 (inactive).
As for `CCOC(=O)c1c(N)sc(C(=O)N2CCOCC2)c1C`, the cell count in assay [1] was found to be 314. Moreover, the inhibition is -11.5% (inactive) in assay [1], -10.6% (inactive) in assay [3], 16.8% (inactive) in assay [7] and 18.1% (inactive) in assay [8]. Further, in assay [2], the inhibition of aggregation was 12.2% (inactive). The values for the nuclei count in assay [2] and in assay [3] were 103% and 119%, respectively. In addition, the fluorescence slope in assay [4] was -0.345 (inactive). In addition, the NADPH fluorescence slope in assay [5] was 2.6e-05 (inactive). Also, in assay [6], the slope was 0.00763 (inactive).
Consider `COc1ccc(S(=O)(=O)NC(C)C(=O)Nc2cccc(C(C)=O)c2)cc1` (centres undefined), for which the cell count in assay [1] amounted to 255. Also, the inhibition in assay [1] is 2.4% (inactive); in assay [3], -2.9% (inactive); in assay [7], 14.3% (inactive); in assay [8], 15.3% (inactive). Moreover, the inhibition of aggregation in assay [2] is 14.5% (inactive). Moreover, the nuclei count in assay [2] was 97.3%; in assay [3], 62.6%. For the same compound, the fluorescence slope in assay [4] is -0.402 (inactive). Moreover, the NADPH fluorescence slope in assay [5] was -2.7e-05 (inactive). For the same compound, the slope in assay [6] is 0.00498 (inactive).
Take `CCC(=O)Nc1ccc2nc(SCC(=O)N3CCCC3)sc2c1`: the cell count in assay [1] amounted to 709. The inhibition is -23.3% (inactive) in assay [1], -56.1% (inactive) in assay [3], -25.3% (inactive) in assay [7] and -44.2% (inactive) in assay [8]. Further, the inhibition of aggregation in assay [2] is -2.1% (inactive). Further, the nuclei count in assay [2] worked out at 102%; in assay [3], 122%. Also, the fluorescence slope in assay [4] is -0.503 (inactive). Also, in assay [5], the NADPH fluorescence slope is -2.8e-05 (inactive). The slope in assay [6] is 0.00507 (inactive).
Turning to `CCOc1ccc(NC(=O)c2ccc3c(c2)N(Cc2ccc(F)cc2)C(=O)CS3=O)cc1` (centres undefined), the cell count in assay [1] was found to be 659. Also, the inhibition was 0% (inactive) in assay [1], -25.6% (inactive) in assay [3], 5.6% (inactive) in assay [7] and -7.02% (inactive) in assay [8]. Further, the inhibition of aggregation in assay [2] is -4.8% (inactive). For the same compound, the nuclei count is 105% in assay [2] and 113% in assay [3]. In assay [4], the fluorescence slope is -0.551 (inactive). Further, in assay [5], the NADPH fluorescence slope was -2.5e-05 (inactive). Further, the slope in assay [6] is 0.00664 (inactive).

The record behind these values is PubChem BioAssay.
